The source of these data is ChEMBL document CHEMBL4513216, “Probing the Open Global Health Chemical Diversity Library for Multistage-Active Starting Points for Next-Generation Antimalarials” (ACS Infect Dis, 2020).

Molecules are shown by their SMILES. In all, about 68,000 compounds went through this assay and about 2,700 (4%) showed an effect of 50% or more. The entries come from a sample that favours strong results as a whole.

This experiment concerns Plasmodium berghei. The experiment in a line: Screen against P. berghei liver stage (PbLuc), transformed with Luciferase, at 2uM. The class given is functional, HepG2. To be noted: tested at 2 uM.
On to `Cn1cc(CN2CCCC3(CCN(c4cccnc4)C3=O)C2)cn1` (stereo unspecified), for which the INHIBITION was -7.09%. Under `O=C(NCC1CC1)[C@H]1C[C@@H]2CCN(CCc3ccccc3)C[C@H]2O1` stands 25.4%. Under `Fc1cccnc1Oc1cc(F)c(CN2CCCC2)c(Cl)c1` stands -42.73%; under `Cc1ccc2c(c1)c(CNC(=O)C1CCCN(CC(N)=O)C1)nn2C` (stereo unspecified), -1.87%. Under `COc1cc(C(=O)N2CCCC2CC(=O)c2cnn(C)c2)ccc1F` (stereo unspecified) stands 64.2%. In the case of `O=C(NCCN1CCOCC1)NCc1ncc(-c2ccccc2)o1`, the INHIBITION is on record as 24.89%. Under `Cc1nc(C(C)C)sc1C(=O)N(C)Cc1cnn(C)c1` stands -35.11%; under `CCCC(=O)N1CCN(CCN(C)C)c2nc(C)ccc2C1`, 19.51%; under `CC1(C)CCN(S(=O)(=O)N2CCCC(c3cccc(C(=O)O)c3)C2)CC1` (stereo unspecified), 19.04%.

On to `Cc1cccc(N(C)S(=O)(=O)c2cc(C(=O)O)cs2)c1`, for which the INHIBITION is listed as 68.24%. Under `O=C(N[C@@H]1CN(Cc2ccc3[nH]ccc3c2)C[C@H]1O)c1cscn1` stands -0.83%. Under `O=S(=O)(NCC1OCCc2cn(Cc3ccccn3)nc21)C1CC1` (stereo unspecified) stands 50.32%; under `Cc1cc(C)c2c(N(C)CC3CCOC3)ncnc2n1` (stereo unspecified), 27.73%. Under `Cc1cc(C)c(S(=O)(=O)Nc2cccc3c2OCCO3)cc1C(=O)O` stands -49.16%; under `CN(Cc1cccc(F)c1)C(=O)CN1CCCC(Cn2cncn2)C1` (stereo unspecified), 53.1%. As for `CCC1CC(=O)NCc2nc3sc(C)cn3c21` (stereo unspecified), the INHIBITION is recorded as -18.57%. Under `O=c1c(S(=O)(=O)N2CCCC2)cccn1Cc1ccc(F)cc1Cl` stands 0.78%; under `CCN1CCC2(CC1)CC(NCc1cccs1)c1ccccc1O2` (stereo unspecified), -5.2%; under `CC(=O)N1CCC(c2nccnc2-c2ccc(F)cc2)CC1`, 33.77%. Under `Cc1ccc(C(CNCc2c[nH]nc2C)N(C)C)cc1` (stereo unspecified) stands 30.23%; under `O=C(N[C@@H]1CCN(Cc2cc3ccccc3s2)C[C@H]1O)c1cccnc1`, 60.35%; under `Cc1nc(C)n(CC2CCCCN2c2ccnc(-c3ccccc3)n2)n1` (stereo unspecified), -22.89%. Under `CCc1noc(CS(=O)(=O)Cc2ccccc2C)n1` stands 30.59%; under `CCc1nc(CN(C)C2CCN(Cc3nc(C4CC4)no3)C2)no1` (stereo unspecified), -45.03%. Regarding `CC1CN(C(=O)NCCCn2cncn2)CCO1` (stereo unspecified), the INHIBITION is -7.02%. Under `CC(CO)Nc1ccc(-c2nc(Cc3ccc(F)cc3)no2)cn1` (stereo unspecified) stands 57.75%. Under `COc1ccc(CCN2CC(NCc3ncc[nH]3)CC2=O)cc1` (stereo unspecified) stands 45.41%; under `Cc1cccc(-n2cc(C(=O)N3CCCC(n4cccn4)C3)nn2)c1` (stereo unspecified), 58.53%; under `CCC(CC)c1nnc(NC(=O)N2CCC(C(N)=O)CC2)s1`, 23.45%. As for `Cc1n[nH]c(C)c1CCCN(C)Cc1c[nH]nc1-c1ccc(F)cc1`, the INHIBITION is on record as -87.47%. For the compound `Cc1nc(CNCc2c(C)nn(C)c2N2CCOCC2)cs1`, the INHIBITION was -14.3%. For the compound `CC(C)CN1CC2(CCN(C(=O)c3nc4ncccn4n3)CC2)CC1=O`, the INHIBITION was -47.52%. Under `CC(=O)NC1CCCN(C(=O)NCc2cccnc2N(C)C)C1` (stereo unspecified) stands 20.71%; under `CS(=O)(=O)c1ccc(CC(=O)N2CCN3CCNC(=O)C3C2)cc1` (stereo unspecified), 83.83%. Under `CCc1nc(CN(C)C2CCN(CCn3cccn3)C2)no1` (stereo unspecified) stands 51.94%; under `CC(C)n1c(C2CCCN(Cc3ccnn3C)C2)nc2ccccc21` (stereo unspecified), 16.87%.

`Cc1c(C)c(C)c2[nH]c(-c3cn(C4CCNCC4)nn3)nc2c1C`: the INHIBITION came out at 52.66%. Turning to `CN1CCc2ccc(NCc3cccs3)cc2C1=O`, the INHIBITION worked out at 50.59%.

Regarding `Cc1cc(C(=O)N2C[C@H](C(C)C)[C@@H](N(C)C)C2)cs1`, the INHIBITION amounted to 68.66%.

In the case of `Cc1ccc(OCC2CCCN(c3nc(CO)cs3)C2)cc1` (stereo unspecified), the INHIBITION was -43.42%.

On to `Cc1cncc(C(=O)N2CCO[C@H]3[C@H](Oc4ccccn4)CC[C@@H]32)c1`, for which the INHIBITION is 28.88%.

Turning to `CN(Cc1nc(C2CC2)no1)C1CCS(=O)(=O)C1` (stereo unspecified), the INHIBITION is reported as 31.27%. Regarding `Cc1cnn(CC2CCCN2C(=O)c2ccc(-n3cccn3)nc2)c1` (stereo unspecified), the INHIBITION worked out at -26.85%.

Take `Cc1cccc(NC(=O)c2cccc(OCc3nnnn3C)c2)n1`: the INHIBITION was -85.14%.

Regarding `OCCNc1nc(Nc2ccccc2)c2nccnc2n1`, the INHIBITION was 4.64%. On to `O=C(Cc1ccc(O)c(F)c1)N1CCN(CC2CC2)[C@@H]2CS(=O)(=O)C[C@@H]21`, for which the INHIBITION is reported as 30.42%. For `CCc1nc(C2CCCN(C(=O)c3cccc(C(N)=O)c3)C2)no1` (stereo unspecified), the INHIBITION was -12.41%. Under `CCSCCNC(=O)Nc1cc(C(=O)N2CCOCC2)ccc1Cl` stands -0.24%; under `c1cncc(COCC2CN(Cc3ccco3)Cc3ccnn3C2)c1` (stereo unspecified), 1.22%; under `CCc1nc(CN2CCOC(Cn3nc(C)cc3C)C2)no1` (stereo unspecified), -7.73%.

For `CCC(NC(=O)c1nn(C)cc1C(=O)O)c1ccccc1` (stereo unspecified), the INHIBITION is 49.95%. Under `CCc1cc(C(F)(F)F)c2c(C)nn(CC(=O)O)c2n1` stands 57.33%; under `O=C(c1ccccc1-c1ccccc1)N1C[C@@H]2CNC[C@]2(C(=O)O)C1`, 19.13%.

As for `CCc1noc(CNc2ccc(C(=O)N3CCCC3)cc2C)n1`, the INHIBITION is recorded as 24.15%. Under `CC(C)COC(C)C(=O)N1CCCCCC1` (stereo unspecified) stands 7.46%; under `COc1ncc(CN2CCC3(CCNC(=O)CC3)CC2)cn1`, 0.85%; under `COc1cccc(CN2CCC(CO)(Cc3ccc(Cl)cc3)CC2)c1O`, 71.83%.

Consider `CN1CCCC1CCNC(=O)c1ccccc1-n1cnc(CN)c1` (stereo unspecified), for which the INHIBITION worked out at 22.95%. Under `CN1CCN(CCn2cnc3c(F)cccc3c2=O)CC1` stands 30.42%; under `CC[C@H]1N(Cc2ccco2)CCC[C@]12CCC(=O)N2C`, 23.26%; under `CCNC(=O)NC(C)(C)C(=O)NCCc1csc2ccccc12`, 32.03%. Turning to `CC(Nc1ncnc2c1CCNC2)c1ccc2c(c1)CCCC2` (stereo unspecified), the INHIBITION stood at 48.21%. Under `COCC1CCCN(C(=O)c2ccccc2NCc2cccnc2)C1` (stereo unspecified) stands 22.39%; under `CNC(=O)C(C)CN(C)C(=O)Nc1cc(F)cc(Br)c1` (stereo unspecified), -0.47%; under `CN(CCCOc1ccc(F)cc1)Cc1nc2c(cnn2C)c(=O)[nH]1`, -45.72%. Turning to `COc1cc(NC(=O)NCc2ccccn2)cc(OC)c1`, the INHIBITION is listed as 52.08%. Under `Cc1n[nH]c(C)c1-c1nccnc1CC1CCCN(C)C1` (stereo unspecified) stands 31.98%; under `Cc1cnc(N2Cc3cnn(Cc4ccc(F)cc4)c3C2)nc1N(C)C`, 41.78%. For `Cc1ccnc(NC(=O)c2ccc(Br)o2)c1`, the INHIBITION is 62.51%. Under `CN(C)C(=O)CN1CC=C(c2cnn(Cc3ccccc3)c2)CC1` stands 21.95%. On to `COCC(NC(=O)c1ccoc1C)c1cccc(C(F)(F)F)c1` (stereo unspecified), for which the INHIBITION is given as 74.22%. Under `CN(c1ccc(C(N)=O)nn1)C1CCC1` stands -35.26%; under `COc1ccc(NC(=O)CCC2CCCN(S(=O)(=O)C3CC3)C2)cc1Cl` (stereo unspecified), 13.99%.

In the case of `O=C(NCC1(c2ccc(F)cc2)CC1)N1CCC2(CCOC2)C1` (stereo unspecified), the INHIBITION is listed as -21.09%. Under `CC(C)(C)CN1Cc2cc3c(cc2NCCC1=O)OCO3` stands -15.54%; under `COCCC1COC2(CCN(C(=O)Cc3ccccc3)CC2)C1` (stereo unspecified), -19.07%; under `CCCS(=O)(=O)c1ncc(CN2CCC(C)CC2)n1CC1CCCO1` (stereo unspecified), 70.81%.

With `O=C(Nc1nccs1)C1CCCN1Cc1ccccn1` (stereo unspecified), the INHIBITION is 12.47%. In the case of `COc1ccc2c(OCC(=O)NC(C)(C)C)ccnc2c1`, the INHIBITION is recorded as -3.8%. Under `CCn1c(C)cc(C(=O)NCc2cccc(NS(C)(=O)=O)c2)c1C` stands -6.29%; under `Cc1csc(C(Cc2ccsc2)NC(=O)CN(C)Cc2ccccn2)n1` (stereo unspecified), 7.39%. Turning to `Cc1ccc(C(=O)N2CCC(Oc3c(C)cccc3C)CC2)c(=O)[nH]1`, the INHIBITION is on record as -11.33%. In the case of `Cc1nc(CO[C@@H]2CN(Cc3ccc(F)cc3)[C@@H]3COC[C@@H]32)cs1`, the INHIBITION is -17.76%. Take `O=C(NCCn1ccnc1)N1CCN(Cc2ccco2)CC1`: the INHIBITION was found to be 54.28%. Regarding `CN(C)S(=O)(=O)N1C[C@H]2CC[C@@H](C1)N(Cc1ccc3nsnc3c1)C2`, the INHIBITION was 22.22%. Under `Cc1ncc(CNC(=O)CCc2c(C)noc2C)c(C2CCCN2C)n1` (stereo unspecified) stands 58.18%. Under `CSCCC(NC(N)=O)C(=O)NCc1cnn(-c2ccccc2)c1` (stereo unspecified) stands -12.03%; under `CC(NC(=O)COc1ccccc1I)C1CC1` (stereo unspecified), -3.87%; under `Cc1nc(C2CCCN(C(=O)c3cccc4c3OCO4)C2)sc1C` (stereo unspecified), 7.71%.

Turning to `CCN(CC)CCCNC(=O)c1nn(CC)cc1Cl`, the INHIBITION was determined as 24.34%.

As to `Cc1csc(C2CCCN(C(=O)c3cccc4c3OCO4)C2)n1` (stereo unspecified), the INHIBITION is 57.11%.

As to `Cc1cc(C(=O)N2CCCC(c3ccc(C(=O)O)cc3)C2)c(C)o1` (stereo unspecified), the INHIBITION is listed as -56.9%. Under `Cc1cc(C2CCNCC2)nc(-c2ccsc2)n1` stands 24.98%. For `c1ccc2c(c1)SCCC2NCc1ccc(N2CCOCC2)cc1` (stereo unspecified), the INHIBITION is on record as 15.16%.

Turning to `Cc1nc(Cn2c(=O)cnc3ccccc32)n(C)n1`, the INHIBITION is -48.07%. Under `Cc1ccc(-c2cn[nH]c2C2CCCN(c3nccc(N)n3)C2)cc1` (stereo unspecified) stands 58%; under `Cc1ncsc1C(=O)N1CCN(Cc2ccccc2)CC1C` (stereo unspecified), -12.06%.

For the compound `Cc1cc(CNc2ccc3nc(C)sc3c2)no1`, the INHIBITION turned out to be -32.33%. As to `O=C(NC1CCCN(c2ccccc2Cl)C1)c1c[nH]nn1` (stereo unspecified), the INHIBITION turned out to be 55.18%.

In the case of `CN1CCCC1c1cccc(Cc2ccc(F)cc2)n1` (stereo unspecified), the INHIBITION is 16.32%.

For the compound `O=C(NCC1CC1)C1CCC2(CN(C(=O)c3ccno3)C2)O1` (stereo unspecified), the INHIBITION is -33.57%.

For `O=C(c1cc[nH]n1)N1CCC2(CC1)CC(Oc1cccnc1)CO2` (stereo unspecified), the INHIBITION was -0.83%. Under `CCN1CCO[C@@H]2CN(C(=O)NCc3ccccc3)CC[C@@H]2C1` stands 0.15%; under `CCn1cc(NC(=O)Nc2ccc3c(c2)OCCO3)cn1`, -27.62%. Consider `Cc1ccc(O)c(CNCC2CCCN2c2cccnn2)n1` (stereo unspecified), for which the INHIBITION is given as 24.88%. Under `Cn1cnnc1CNC(=O)C1CCCN(Cc2ccccc2)C1` (stereo unspecified) stands 6.33%. `COCCN(Cc1ccncc1)C(=O)C1COc2c(cccc2OC)C1` (stereo unspecified): the INHIBITION was found to be 45.82%. Under `O=C1CCNc2ncc(-c3ccccc3Cl)cc2CN1C1CC1` stands 18.48%. Under `Cc1cccc(CN2CCC3(CCC(C(=O)N(C)C)O3)CC2)n1` (stereo unspecified) stands 58.4%. In the case of `COC1CC2(CCN(Cc3ccc4c(c3)OCO4)CC2)C1`, the INHIBITION worked out at 69.22%. Under `O=C(NCCc1cccs1)[C@]12COC[C@H]1CN(c1ncccn1)C2` stands 44%; under `Cc1nc(C)c(C(=O)N2CCc3c(C)cccc32)o1`, 43.28%. Under `Cc1[nH]ncc1C(=O)N1CCCC(c2ccn[nH]2)C1` (stereo unspecified) stands -1.46%. Under `COC(=O)[C@@H]1C[C@H](NC(=O)c2cc(=O)[nH]c3ccc(C)cc23)CN1C` stands 76.07%; under `CC(C)(NCCOc1ccc(CC#N)cc1)c1nccs1`, 56.89%; under `Cc1nnc2n1CCN(C(=O)C(C)Oc1ccc(C#N)cc1)C2` (stereo unspecified), 35.56%.
